Compounds with a hit are over-represented: about 3.9% of the library has one in this group of screens.
H9c2 protect – cardioprotection against H2O2-induced cell death, primary screen, uHTS, H9c2 cells, ATPLite luminescence. AID 588492, 2011. protection from H2O2 cell death, % at 20 µM. H9c2 cardiomyocytes, H2O2 injury protection, 2 h. 360,000 compounds, 0.63% hits;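 active means compounds giving at least 50% protection of heart cells from peroxide-induced death in the single-dose screen, raw or plate-pattern-corrected value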;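 further: 0% = DMSO wells with peroxide and 100% = DMSO wells without peroxide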
ALR H2O2 inh – inhibitors of human ALR sulfhydryl oxidase, primary screen, biochemical, H2O2 detection, HRP-luminol luminescence, single point. 290,000 compounds, 3.8% hits. purified ALR, DTT oxidation. inhibition, % (concentration not given with the values);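 active means mean replicate inhibition above about 79%, with every replicate also reaching it, limit read from the data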
Target sequence (P55789 whole entry, looked up): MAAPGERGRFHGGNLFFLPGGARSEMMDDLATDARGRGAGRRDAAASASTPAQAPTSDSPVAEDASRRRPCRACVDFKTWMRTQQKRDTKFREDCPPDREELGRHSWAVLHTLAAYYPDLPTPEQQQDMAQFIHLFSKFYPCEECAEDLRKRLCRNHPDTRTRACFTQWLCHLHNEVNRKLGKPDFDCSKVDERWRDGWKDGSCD
UBC9 SUMO inh – inhibitors of in vitro SUMOylation cascade, primary screen, biochemical, HTRF, uHTS | SUMO-conjugating enzyme UBC9 (Homo sapiens), P63279 | HTRF SUMOylation assay, SAE1/SAE2 + UBC9 | inhibition, % at 35 µM | 290,000 compounds, 0.36% hits | AID 2006, 2009; in the data active means inhibition above about 50%, passing the limit was not always enough
NTR1 agonist – agonists of human NTR1, primary screen, imaging, U2OS cells, beta-arrestin-GFP, high content; NTR1-U2OS beta-arrestin-GFP spot imaging, agonist mode; activation, % at 20 µM; 330,000 compounds, 0.17% hits; AID 493036, 2011; Neurotensin receptor type 1 (Homo sapiens), P30989;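 active means activation at or above 40% of the spot to cytoplasm intensity ratio, with at least 20 cells analyzed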;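 further: 0% = DMSO without peptide and 100% = 100 nM NTR1 peptide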
Target sequence (P30989 whole entry, looked up): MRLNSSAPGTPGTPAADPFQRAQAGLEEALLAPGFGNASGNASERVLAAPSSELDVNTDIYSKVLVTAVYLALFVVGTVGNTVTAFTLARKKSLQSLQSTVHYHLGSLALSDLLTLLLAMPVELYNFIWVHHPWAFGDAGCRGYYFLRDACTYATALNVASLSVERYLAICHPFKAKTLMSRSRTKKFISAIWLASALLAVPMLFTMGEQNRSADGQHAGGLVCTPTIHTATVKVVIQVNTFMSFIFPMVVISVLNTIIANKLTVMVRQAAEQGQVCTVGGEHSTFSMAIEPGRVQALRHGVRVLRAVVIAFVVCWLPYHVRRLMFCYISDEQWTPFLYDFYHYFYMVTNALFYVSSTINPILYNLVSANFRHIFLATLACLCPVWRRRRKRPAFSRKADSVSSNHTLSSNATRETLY
Active calls of the source: *; . = not tested or not shown.

SMILES | H9c2 protect | ALR H2O2 inh | UBC9 SUMO inh | NTR1 agonist
CC(C)(C)NS(=O)(=O)c1ccc(CCC(=O)N2CCCCC2)cc1 | 3.2 | -8.2 | 9.3 | 3.6
COc1cccc(N2C(=O)CC(c3c[nH]c4ccccc34)C2=O)c1 (stereo not given) | 8.2 | -10.5 | 20.9 | 2.1
C[C@H](CO)N1C[C@H](C)[C@@H](CN(C)Cc2ccncc2)Oc2ccc(NC(=O)Cn3cnnn3)cc2C1=O | -4.7 | -1.5 | . | -0.6
CC(Oc1ccc(F)cc1)C(=O)Nc1sc2c(c1C(=O)NCc1cccnc1)CCCC2 (stereo not given) | 15.6 | -2.5 | -46.0 | 5.0
Cc1cc(C(=O)Nc2nc3c(C)cccc3s2)c(C)o1 | -2.2 | 95.4* | -0.6 | -1.5
O=C(Nc1nc2c(s1)CCCC2)c1ccc(N2C(=O)CCC2=O)cc1 | -2.0 | 96.8* | -2.5 | 0.2
COCCN=c1scc(-c2cccs2)n1/N=C/c1ccc(O)c(O)c1O | 30.0 | 99.0* | 0.9 | 3.0
Oc1ccc(Br)cc1CN1CCCCCCC1 | -3.1 | 98.8* | 10.7 | -1.3
C=Cc1ccc(C(=O)N2CCCC(Nc3ccc4c(c3)OCCO4)C2)cc1 (stereo not given) | -5.9 | . | 11.5 | 0.9
O=C(c1ccc(N2CN(C(=O)c3ccco3)c3nc4ccccc4nc32)cc1)N1CCOCC1 | 72.2* | -5.1 | -0.5 | -0.8
O=S(=O)(Nc1ccc(-n2cnnn2)cc1)c1ccc(Cl)s1 | -1.2 | . | . | 2.1
CC(C)COP(=O)(OCC(C)C)C(O)c1ccc2c(c1)OCO2 (stereo not given) | -0.1 | -2.8 | 15.4 | -0.5
COc1ccc(NC(=O)C2CCCN2c2ccc(OC)c(OC)c2)cc1OC (stereo not given) | 0.6 | 99.0* | 15.0 | 6.9
O=C(COc1ccccc1)Nc1cccc(-c2nn[nH]n2)c1 | 3.5 | 98.8* | -2.2 | 2.0
Cc1cc2[nH]c(=O)c3ccccc3n2n1 | 77.0* | . | 23.0 | -0.9
CCCCC(CC)C(=O)O (stereo not given) | 2.4 | . | . | 8.5
CCN(CC)CCCN1C=C2C(=O)C(C)(OC(=O)CCC(=O)OC)C(=O)C(Br)=C2C=C1c1ccc(OC)cc1 (stereo not given) | 1.0 | -82.9 | . | 2.1
COc1ccc(NCc2n[nH]c(=O)c3ccccc23)cc1 | 76.0* | . | -13.9 | -2.1
O=C(Cn1ncc2c1-c1ccccc1OC2)N1CCN(Cc2ccc3c(c2)OCO3)CC1 | 4.7 | -14.5 | 5.6 | 0.3
COCCOC(=O)C1=C(C)NC2=C(C(=O)CCC2)C1c1ccc(N(C)C)cc1 (stereo not given) | 6.3 | 99.7* | 18.6 | 0.5
CCN1C(=O)/C(=C/C=C2/CCCN2C)OC1=S | -1.7 | 97.9* | 3.9 | 0.6
NC(=S)NNc1ccnc2cc(Cl)ccc12 | -9.3 | 103.3* | -3.6 | -0.9
Cc1[nH]c2ccccc2c1CCNS(=O)(=O)c1ccc(S(N)(=O)=O)cc1 | -0.2 | 89.7* | 9.5 | 2.6
O=C(O)c1ccc(-c2ccccn2)s1 | -0.8 | 0.4 | -6.9 | 1.7
COc1ccc(-n2c(SCC(=O)Nc3ccc(Br)cc3)nc(O)cc2=O)cc1 | 3.5 | 98.8* | 32.1 | 3.0
SMILES | H9c2 protect | ALR H2O2 inh | UBC9 SUMO inh | NTR1 agonist
Cc1ccc(SCC2(O)CCN(S(=O)(=O)c3ccc(Cl)cc3)CC2)cc1 | -18.1 | -15.9 | -15.0 | 3.1
O=C(COc1cccc2c1CCNC2=O)Nc1cccc(F)c1 | 74.1* | 0.2 | . | -0.3
CCc1ccc(NC(=O)CSc2nnc(CNC(=O)c3c(F)cccc3Cl)o2)cc1 | 0.1 | 98.6* | 3.9 | 2.3
Nn1c(SCC(=O)Nc2ccc(N3CCOCC3)cc2)nnc1C1CC1 | 0.8 | 99.1* | . | 2.6
COc1ccc(CCNC(=O)CS(=O)Cc2nc(-c3cccs3)oc2C)cc1OC (stereo not given) | -3.7 | 98.7* | -7.7 | -0.7
COc1ccc(CCNC(=O)CSc2ccccc2)cc1OC | -2.2 | . | 3.2 | -1.3
CCN(CC)c1ccc(C2C(C(=O)OCCOC(C)C)=C(C)NC3=C2C(=O)CCC3)cc1 (stereo not given) | 0.2 | 98.8* | -8.1 | 2.9
O=C(CNCC1CCCO1)Nc1ccccc1N1CCCCCC1 (stereo not given) | -1.7 | 98.5* | -3.7 | -0.5
Cc1ccc(N2CC(O)Cn3c2nc2c3c(=O)n(C)c(=O)n2C)cc1 (stereo not given) | 4.1 | -0.8 | 10.1 | -0.3
CCc1nc2c(OCC(=O)c3ccc(F)cc3)cccn2c1N(C)C(=O)COc1ccccc1 | 8.0 | . | . | .
Cc1c(Cc2ccccc2)c(=O)oc2c(C)c(OC(C)C(=O)NCC3CCC(C(=O)O)CC3)ccc12 (stereo not given) | 4.3 | . | 11.1 | 3.7
O=S(=O)(c1ccccc1)[C@@]1(c2ccc(Br)cc2)C[C@@H]2ON=C(c3cccc(Br)c3)[C@@H]2C1 | -9.0 | -3.7 | . | 1.3
CC1CCCC(C)N1c1nnc(N)s1 (stereo not given) | 9.5 | 95.5* | -9.5 | 0.9
CCOC(=O)c1cc2c(=O)n3ccccc3nc2n(CC(C)C)c1=NC(=O)c1ccco1 | 5.5 | 3.5 | 19.2 | 2.1
Cc1nn(-c2ccccc2)c2nc(-c3ccco3)cc(C(=O)O)c12 | -4.9 | 97.0* | 27.6 | -0.3
O=C(NCCO)c1cc([N+](=O)[O-])cc2c1C=Cc1ccccc1O2 | 4.4 | -6.7 | 1.7 | 1.1
C/C(Cl)=C/Cn1c(NCCN(C)C)nc2c1c(=O)n(C)c(=O)n2C | 2.9 | 2.8 | 3.3 | 0.3
CC(C)(C)[C@H]1CCC(=O)N([C@H](CSc2ccccc2)Cc2ccccc2)CC1 | -17.8 | -2.6 | -7.8 | 6.2
COCCN(CCOC)Cc1c(O)ccc2c3c(c(=O)oc12)CCC3 | 5.5 | 5.3 | 40.1 | 0.3
CCOc1ccccc1NC(=O)CSc1nc(=O)n(CCN2CCOCC2)c2c1CCCC2 | 1.2 | 0.7 | . | 0.8
CCN1CCN(C(C(=O)NC2CCCCC2)c2ccc(Cl)cc2)CC1 (stereo not given) | -1.8 | 1.3 | -1.1 | 0.2
CSc1ccc(-c2nc(CSCC(=O)N3CCOCC3)c(C)o2)cc1 | -7.6 | 97.6* | -4.1 | 0.0
C/C(=N\NC(=O)C(c1ccccc1)c1ccccc1)c1ccc(O)cc1 | -0.9 | 90.0* | 5.0 | 1.9
O=C(c1ccoc1)N1CCN(c2cc(-c3ccccc3)nc3cc(-c4ccc(Br)cc4)nn23)CC1 | 14.3 | . | . | .
Cc1ccccc1CSCC(=O)N/N=C/c1cccs1 | -14.4 | 97.9* | -14.0 | -1.3
Cc1ccc([C@H]2C(C(=O)O)=CC[C@@H](c3ccc(Cl)cc3)N2S(=O)(=O)c2ccc(C)cc2)cc1 | -6.8 | . | . | 10.3
Cc1ccc(NC(=O)CCNC(=O)c2ccccc2Cl)nc1 | 7.4 | -6.2 | 0.8 | 0.5
